Bioassay records (PubChem)
Only some compounds are listed: those with a hit (about 2.9% of all), similar ones and a draw of the others.
HEK293 viab – cell viability loss counter-screen; HEK-293-SNCA-luc viability, GF-AFC fluorescence, 24 h; actives 0.12% (n = 150,000); Potency, µM (doses to about 57.1 µM), for inactives: at the top dose activity change, negative = cytotoxicity, hits mostly cytotoxic;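 note: potency is the fitted concentration of half-maximal effect; 0% = DMSO-treated cells and -100% = medium-only wells without cells; nearly all actives have a fitted effect of over 30% in size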
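HEK-293-SNCA-luc cells (1500/well) plated 24 h, then exposed 24 h to a dilution series; GF-AFC added 30 min at 37C, fluorescence 405/540 nm; normalised to medium-only and DMSO wells, Hill fit.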
KDM5B inh – inhibitors of human KDM5B histone demethylase | AID 1347165 | actives 2.6% (n = 220,000) | KDM5B demethylase, FDH-coupled NADH fluorescence (FDH is formaldehyde dehydrogenase) | Potency, µM (series often up to 57.7 µM), most hits filed as inhibitors; note: potency is the fitted concentration of half-maximal effect; 0% is about no effect; nearly all actives have a fitted effect of over 70% in size
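Inhibition is measured as reduced NADH fluorescence generation from FDH coupling to formaldehyde release. Truncated KDM5BΔAP at 200 nM final acts on H3K4me3 peptide (12.5 µM in substrate mix) in pH 7.5 HEPES buffer with Tween-20, 30 min, room temperature.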
SNCA expr inh – inhibitors of alpha-synuclein (SNCA) gene expression. HEK-293 SNCA-luciferase knock-in, luminescence, 24 h. Potency, µM (doses to about 57.2 µM), without a hit: at the highest dose activity change, negative = inhibition, hits mostly inhibitors. AID 1671194. actives 0.17% (n = 140,000);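 note: potency is the fitted concentration of half-maximal effect; plate controls were DMSO cells for no effect and cell-free wells for full effect; nearly all actives have a fitted effect of over 45% in size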
IP6K1 inhibitor – IP6K1 kinase inhibition. Q92551. activity change, % (series mostly up to about 58 µM). actives 0.81% (n = 140,000). IP6K1 kinase, ADP-Glo luminescence, 2 h; hits give low values. AID 1645851; in the data active = activity change below about -25%; note: % is set by controls: 0 for no effect and ±100 for the full control effect
Target sequence (Q92551 whole entry, looked up): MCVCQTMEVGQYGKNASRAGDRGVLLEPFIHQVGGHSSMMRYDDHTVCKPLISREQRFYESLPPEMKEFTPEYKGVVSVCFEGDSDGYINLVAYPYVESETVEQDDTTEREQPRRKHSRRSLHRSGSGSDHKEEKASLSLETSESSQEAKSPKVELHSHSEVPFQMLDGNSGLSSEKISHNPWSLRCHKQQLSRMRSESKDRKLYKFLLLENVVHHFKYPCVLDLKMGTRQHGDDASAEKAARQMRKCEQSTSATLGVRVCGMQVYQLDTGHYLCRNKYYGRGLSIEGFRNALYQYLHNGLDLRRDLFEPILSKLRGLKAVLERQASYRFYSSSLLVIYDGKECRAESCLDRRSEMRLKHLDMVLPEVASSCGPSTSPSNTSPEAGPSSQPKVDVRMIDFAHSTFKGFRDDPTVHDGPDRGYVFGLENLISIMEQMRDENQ
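ADP-Glo luminescence measures ADP made by human IP6K1 during a 2 h RT reaction with ATP/IP6 (mix at 1.3 mM/130 uM); top library doses 57.5 and 19.1 uM final.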
Numbers without * were called inactive; i = inactive; u = inconclusive; x = no result shown; ! = repeats disagree; [ ] = another dose, or the depositor's remark. Unless noted, calls come from the whole dose curve; as a rule, active = well fitted curve in the direction sought with a large enough effect; inconclusive = small, poorly fitted or top-dose-only effect, or another doubt; inactive = no such curve, though single readings can be large; an effect the other way counts as inactive or inconclusive.

SMILES	HEK293 viab	KDM5B inh	SNCA expr inh	IP6K1 inhibitor
Cc1ccc(CN2CCC(CNc3nccc(-c4ccccn4)n3)CC2)o1	-6%	28µM*	7%	-5
CC(C)CCN1CCC(N2CCN(S(=O)(=O)c3ccc4c(c3)CCCC4)CC2)C1=O (stereo not drawn)	-14%	i	-29%	25
Cc1ccccc1-c1cc(C(=O)O)c2ccc(Br)cc2n1	x	i	x	x
CC(C)c1cc(CN(C)Cc2cn[nH]c2-c2ccc(F)cc2)no1	-26%	28µM*	6%	1
CN(Cc1ccc2c(c1)OCO2)C(=O)c1nn(-c2ccccc2)c(=O)c2ccccc12	x	i	x	x
CN1CCCC(CN(C)C(=O)c2cc(-c3cnn(CCO)c3)nc3ccccc23)C1 (stereo not drawn)	12%	32µM*	-12%	8
O=C(Nc1sc2ccccc2c(=O)c1-c1ccc2c(c1)OCO2)c1ccc(F)cc1	x	i	x	x
CN(C)c1nc2c(c(=O)[nH]1)CCN(Cc1ccc(Cl)c(F)c1)CC2	21%	28µM*	16%	18
CCc1ccccc1N1CC(c2nc3ccccc3n2CCCCOc2ccccc2OC)CC1=O (stereo not drawn)	2%	u	22%	-13
COc1ccc(CCc2nc3nccc(-c4cc(OC)c(OC)c(OC)c4)n3n2)cc1	-18%	u	-30%	-12
O=C(Cc1cccc(F)c1)N1CCCC(Cc2nc(C3CCOCC3)no2)C1 (stereo not drawn)	-14%	28µM*	4%	0
Cc1cnc(CC2CCN(C(=O)C3CC3)CC2)n1Cc1ccccc1	-5%	i	-9%	14
Cc1c(C(=O)O)sc2ncnc(NCC3(O)CCCCC3)c12	-3%	20µM*	-9%	25
CN1Cc2ccc(NCc3ccccc3)nc2C(C)(C(=O)NCc2cccnc2)C1 (stereo not drawn)	5%[87.6 µM]	u	22%[87.6 µM]	2
CCC(=O)c1cc2c(cc1NC(=O)c1ccccc1F)OCCO2	1%	i	12%	19
Cc1ccc(-c2ccc3nnc(CNC(=O)c4ccc(N(C)C)cc4)n3n2)cc1C	-8%	i	-13%	-8
Nc1cccc(C(=O)NCC2CCN(Cc3cc(F)cc(F)c3)C2)c1 (stereo not drawn)	0%	28µM*	9%	4
Cc1cc(C)c(CNC(=O)c2nc(-c3cccc(O)c3)cc3c2ccn3C)c(=O)[nH]1	-29%[87.6 µM]	35µM*	3%[87.6 µM]	14
CN(C)Cc1nnc(C2CC(NC(=O)c3ccn(C)c(=O)c3)C2)n1C (stereo not drawn)	-2%	32µM*	8%	6
COc1cc(-c2onc(C)c2C(=O)NCCc2cccs2)cc(OC)c1OC	0%	22µM*	30%	-1
COCc1cc(N2CCc3onc(-c4cccc5ccccc45)c3C2)ncn1	-25%	28µM*	u	12
O=C(NCCc1ccc(Cl)cc1)c1nc(-c2ccc(Cl)nc2)c2ccccn12	u	50µM*	99%	1
Cn1ccc(NC(=O)c2ccc3c(c2)NC(C)(CCCCc2ccccc2)CO3)n1 (stereo not drawn)	-13%[87.6 µM]	32µM*	-26%[87.6 µM]	4
O=C(Nc1cccc2ccccc12)O[C@@H]1CO[C@H]2[C@@H]1OC[C@@H]2NC(=S)Nc1cccc2ccccc12	-14%	u	-18%	8
COc1ccc(Nc2cnc3ccc(-c4ccccc4)nn23)cc1	-5%[87.6 µM]	i	-12%[87.6 µM]	8
SMILES	HEK293 viab	KDM5B inh	SNCA expr inh	IP6K1 inhibitor
Cc1ccc(-c2ccc3nnc(CNC(=O)c4cnccn4)n3n2)cc1	8%	13µM*	-1%	13
N#Cc1cn(CC(=O)Nc2cc(F)ccc2F)c2ccccc12	x	i	x	x
COCCNc1ncccc1-c1noc([C@@H]2CCCN2Cc2cccc(C#N)c2)n1	-8%[87.6 µM]	u	-17%[87.6 µM]	11
O=c1ncn(Cc2ccccc2)c2ccc(-c3ccsc3)nc12	2%[87.6 µM]	35µM*	6%[87.6 µM]	2
Cc1ccc(CNC(=O)c2nc(S(=O)(=O)Cc3ccc(C)cc3)ncc2Cl)cc1	1%	i	7%	0
COCCNc1ncccc1-c1noc([C@@H]2CCCN2C2CCOCC2)n1	-12%[87.6 µM]	40µM*	0%[87.6 µM]	14
CN(C)c1cc(=O)c2ccnc(-c3ccc(N4CCOCC4)cc3)c2o1	-13%[87.6 µM]	32µM*	9%[87.6 µM]	-21
Cc1cc(C)n2nc(C)c(C(=O)N[C@@H]3COCC[C@@H]3OCC3CC3)c2n1	7%	22µM*	1%	10
Cc1ccc(CC(=O)NCc2nnc3cc(-c4nc(C5CC5)no4)ccn23)cc1	5%	28µM*	-10%	-8
CSCC(=O)N[C@H]1CCN2C(=O)c3cc(-c4cccs4)ccc3NC(=O)[C@H]12	-11%[87.6 µM]	35µM*	20%[87.6 µM]	62
O=C(O)c1ccccc1O	7%[23.9 µM]	x	-53%[25.6 µM]	-5
CCc1noc(C(C)N2CCC(c3ccnn3CCO)CC2)n1 (stereo not drawn)	x	i	x	x
CCOc1cccc2sc(N(CCN(C)C)C(=O)c3ccc4c(c3)OCCO4)nc12	x	i	x	x
Cc1noc(C)c1-c1cc2c(cc(-c3ccccc3)n2C)c(N2CCOCC2)n1	-15%[87.6 µM]	22µM*	-14%[87.6 µM]	-16
COc1ccc(CN2C[C@H]3CN(Cc4ccc(OC(F)(F)F)cc4)CCN3C2=O)cc1	-9%	i	-12%	0
CN(C)c1ncc2c(n1)C(C)(C(=O)NCc1cccc(F)c1)CCC2 (stereo not drawn)	-2%[87.6 µM]	u	u	-7
O=C(Cc1cccs1)N1CCCN(CCc2ccccc2)c2ccccc21	2%	22µM*	-11%	-4
COc1ccc(-c2cc3c(=O)n(CCNC(=O)c4ccco4)ccn3n2)cc1	-8%	u	26%	5
COC(=O)[C@@H]1Cc2c([nH]c3ccccc23)[C@H]2C[C@@H](NC(C)C)C[C@@H](c3ccccc3)N21	u	11µM*	-17%[87.6 µM]	-3
COc1ccc(Cl)cc1NC(=O)Cn1c(N2CCCCC2)nc(C)c(C)c1=O	9%	20µM*	-1%	13
O=C(NC1CCNCC1)c1cc(C2CC2)nc2onc(C3CCNC3)c12 (stereo not drawn)	7%	79µM*	-25%	-1
C=C(C)CNc1ccc(C(=O)NCCC2CCCCN2C)cn1 (stereo not drawn)	-5%	u	-12%	3
Cc1ccc(CSCC(=O)NCc2ccc3c(c2)OCO3)cc1	x	i	x	x
CCCCCCCCC#CC#Cc1cccc(C(=O)O)c1	x	i	x	x
CC1(CCCCN2CCOCC2)COc2ccc(C(=O)NCc3cccc(F)c3)cc2N1 (stereo not drawn)	4%	28µM*	32%	4
CN1CCC(Cn2ccc3c(N4CCOCC4)nc(-c4cccc(N5CCOCC5)c4)cc32)CC1	2%	i	-19%	24
CN(CC(=O)Nc1ccc(Cl)cc1)CC(=O)N(C)C1(C#N)CCCCC1	x	i	x	x
O=C(NOCC(O)CO)c1ccc(F)c(F)c1Nc1ccc(I)cc1F (stereo not drawn)	-2%	x	x	-5
Cc1cn2c(=O)cc(CN3CC[C@@](C)(O)[C@@H](O)C3)nc2s1	-4%	32µM*	18%	-9
COc1ccc(S(=O)(=O)N2C[C@@H]3C[C@H](C2)c2ccc(NS(=O)(=O)c4cccc(F)c4)c(=O)n2C3)cc1	-10%	i	5%	-9
